# Measurements: ChEMBL document CHEMBL3988442, “University of Dundee, Small-Polar-MMV Screening Library” (2021)
# Screen size: about 48,000 compounds; about 13,000 (27%) showed an effect of 50% or more. The list shows a part of the results.
# Tested on: Wolbachia pipientis
# Assay: Anti-Wolbachia Cell-Based Screen
# Type: functional
# Parameters: scale not given: in the data most compounds retested in dose-response had high values
# Conditions: 5 µM
row,SMILES,Percent Effect
1,CN(C)C(=O)c1ccc2c(c1)N(C)C(CC(=O)NCCOCCO)CO2 (stereo unspecified),24%
2,CNc1cc(N2CCC(O)(CNC(=O)c3ccc(C)nc3)C2)ncn1 (stereo unspecified),87.58%
3,Cc1n[nH]c(C)c1-c1nccnc1CC1CCN(S(C)(=O)=O)C1 (stereo unspecified),111.1%
4,Cc1nc(C2CCCN2Cc2ncc(C(C)C)o2)no1 (stereo unspecified),8.273%
5,O=C(C1CCOCC1)N1CC[C@H]2C[C@@H](c3ccncn3)O[C@@H]2C1,-5.284%
6,Cc1nc(C)c(C(=O)N2Cc3cc(F)ccc3CC2C)o1 (stereo unspecified),-9.907%
7,OCc1cc2ccccc2nc1NC1CC=CC1,-7.436%
8,CCN(CC)C(=O)C1CCN(C(=O)Nc2cccnc2OC)CC1,6.94%
9,CCc1nc(CNC(=O)Nc2nc(COC)cs2)cs1,-11.4%
10,CN(C)CCN1CCN(C)C2(CCN(c3nccs3)CC2)C1=O,-6.968%
11,Fc1ccc(CN2CCO[C@H]3[C@H](OCC4CCCC4)CC[C@@H]32)cc1.O=C(O)C(F)(F)F,109%
12,COc1c(F)cc(CN2CCC3(CC2)CN(C)C(=O)O3)cc1Cl,-3.055%
13,COc1ccc(-c2cn3c(n2)CO[C@@H](CNCc2ccccn2)C3)cc1,-5.771%
14,CC1CCN(C(=O)[C@@H]2C[C@@H]3CCN(CC4CCOCC4)C[C@@H]3O2)CC1.O=C(O)C(F)(F)F,-4.888%
15,COc1cccc(COCC(=O)NC2CCN(CC(N)=O)CC2)c1,5.2%
16,Cc1cc(O)nc(C2CCCN(CCO)C2)n1 (stereo unspecified),175.9%
17,CC(C)Oc1cc(N2CC[C@H](CO)[C@@H](O)C2)nc(N)n1,-19.56%
18,O=C1OCCN1CCS(=O)(=O)c1cccc(Cl)c1,-8.046%
19,O=C(N1CCOCC1)[C@@]12CCO[C@@H]1CCN(CCN1CCCCC1)C2.O=C(O)C(F)(F)F.O=C(O)C(F)(F)F,12.15%
20,COCc1ccc(C(=O)N2CCC(c3nccn3CC3CC3)CC2)o1,-37.93%
21,CN(C)c1cccc(C2CCN(C3COCC3O)CC2)n1 (stereo unspecified),145.5%
22,CCn1ccnc1CN1CCCN(C(=O)c2cccn2C)CC1,1.946%
23,Cc1ccc2c(n1)N(CCn1cccn1)CCN(C1CCOCC1)C2.O=C(O)C(F)(F)F.O=C(O)C(F)(F)F,93.94%

row,SMILES,Percent Effect
1,CC(C)N1CC[C@@H]2[C@H](COCC3CC3)CN(C)C(=O)[C@@H]2CC1.O=C(O)C(F)(F)F,-0.4638%
2,COCCN(C)CC(=O)N1C[C@@H](C)[C@](O)(C(C)C)C1,89.33%
3,Cc1cc(CN(C)C(=O)c2ccc(F)cc2Br)no1,-8.681%
4,Cc1nc(-c2ccccc2)n(CC(=O)NC2CCCC2)n1,94.43%
5,c1cc(-c2c[nH]c([C@@H]3COCCN3Cc3csnn3)n2)ccn1,7.154%
6,CCC(=O)N1CCN(CCn2cccn2)c2ncccc2C1.O=C(O)C(F)(F)F,88.49%
7,NC(=O)CN1CC2(CCC1=O)CCN(Cc1ccccc1F)CC2,-12.52%
8,O=C(Nc1cc(C(F)(F)F)c[nH]c1=O)N1CCSCC1,108.7%
9,Cc1cnc(N2CCC3(CC2)CN(c2ccsc2)C(=O)CO3)nc1.O=C(O)C(F)(F)F,15.19%
10,CN1C[C@@H](O)[C@]2(CCN(C(=O)c3ccccc3)C2)S1(=O)=O,126.2%
11,COc1ccccc1NCc1cscn1.Cl,-2.575%
12,CCC(O)CN(C)Cc1nnc2ccccn12 (stereo unspecified),-1.119%
13,O=C(O)C(F)(F)F.O=C(O)C(F)(F)F.O=C(O)c1cc2c(nc1-c1ccsc1)CCN(C1CCOC1)CC2 (stereo unspecified),-18.13%
14,CN(C)CC1CSCCCN1C(=O)c1ccc(-c2ccccc2)cc1 (stereo unspecified),105.9%
15,O=C(COC1CCCC1)N1C[C@@H]2COC[C@]2(COc2cccnc2)C1.O=C(O)C(F)(F)F,91.64%
16,CN(CC(N)=O)C(=O)CCCn1ccc2cc(Cl)ccc21,-3.904%
17,NC(=O)CC1CCN(C(=O)NCc2ccc(-c3ccn[nH]3)cc2)CC1,131.5%
18,Cn1ncc2c(N3CCN(C(=O)c4ccsc4)CC3)ncnc21,110.5%
19,CCOC(=O)NCCC(=O)NCc1ccc(Oc2ccc(F)cc2)nc1,-9.89%
20,COc1cccc(OC)c1-c1ccnc2cc(CC(=O)N(C)C)nn12,89.81%
21,O=C(CC1CCCCC1)N1CCC(O)(C(F)(F)F)C1 (stereo unspecified),-0.05196%
22,CC(=O)N1CCC(Cc2nccnc2-c2c(C)n[nH]c2C)C1 (stereo unspecified),110.3%
23,COc1ccc(OCc2nc(C(=O)N3CC[C@H](O)[C@@H](O)C3)co2)cc1,-2.37%

row,SMILES,Percent Effect
1,O=C(NCC1CC1)C1CN(C(=O)c2ccncc2)CC12CCOCC2 (stereo unspecified),-0.9426%
2,CCn1nnc2c1C(COCC(=O)N(C)C)CN(Cc1ccco1)C2.O=C(O)C(F)(F)F (stereo unspecified),115%
3,Cc1ccc(C(N)=O)cc1NCCOc1cccc(C#N)c1,-8.652%
4,CN1CC2(CCCN(Cc3cccc(CCN)c3)C2)OC1=O (stereo unspecified),105.3%
5,O=C(c1cscn1)N1C[C@@H]2C[C@@H](c3nnc(C4CC4)o3)O[C@@H]2C1,-5.593%
6,CC(=O)NCC(=O)N1CCN(CCN(C)C)c2ncccc2C1.O=C(O)C(F)(F)F.O=C(O)C(F)(F)F,-13.2%
7,CN(CCc1cn[nH]c1)Cc1nc(Cc2cccc(F)c2)no1,-20.63%
8,CC1(C)CN=C(N2CCN(CC3CCCCO3)CC2)S1 (stereo unspecified),87.51%
9,Cc1nnc2n1CCN(Cc1nc3ccccc3o1)C2,13.24%
10,Cn1cc(C2(C)CN(c3ncccc3C#N)CCO2)cn1 (stereo unspecified),-13.05%
11,O=C(Nc1nnn[nH]1)c1ccc(-n2cccc2)c(F)c1,-12.4%
12,O=C(c1ccsc1)N1CCC2(CCN2Cc2ccc(F)cc2)C1 (stereo unspecified),-0.5147%
13,CC(C)(CNC(=O)c1ccc(Cl)o1)NC(=O)OC(C)(C)C,-6.326%
14,O=C(CCSc1ccccc1)NCCn1nc2ccccn2c1=O,3.117%
15,CCc1ncnc2c1CCN(Cc1nccs1)CC2.O=C(O)C(F)(F)F,16.77%
16,COCC(=O)N1CCC2(CC1)NC(=O)[C@H]1CN(C(=O)N(C)C)C[C@H]12,-27.95%
17,Cc1cccc(OCCC(=O)N(C)CC(C)C#N)c1C (stereo unspecified),20.16%
18,CCc1nnc2n1CCN(C(=O)c1ccccc1OCC1CC1)C2,-2.361%
19,CC(C)CCC(C)NC(=O)Nc1ccccn1 (stereo unspecified),3.296%
20,CC1(C)CC(CN2CCC3(CCC(=O)N(CCO)C3)CC2)CCO1 (stereo unspecified),-24.07%
21,CN(C(=O)C1CCCCC1)[C@@H]1CCC[C@@H](N2CCOCC2)[C@@H]1O,5.741%
22,CN(C)CCN1CC2(CCN(C(=O)c3cnccn3)CC2)OC1=O,-7.77%
23,COCC(C)(C#N)NC(=O)COc1ccccc1Br (stereo unspecified),-5.931%

row,SMILES,Percent Effect
1,CCN(C(=O)c1cc2c([nH]c1=O)CCCC2=O)C1CCCCC1,14.13%
2,O=C(N1CCCO1)[C@@]12CCO[C@@H]1CCN(C1CCCCC1)C2.O=C(O)C(F)(F)F,6.239%
3,CC1(C)CCC(CC(=O)O)c2ccccc21 (stereo unspecified),8.259%
4,CC(C)CN1C(=O)CO[C@@H]2CN(C(=O)C3CCOC3)C[C@H]21 (stereo partly specified),-11.41%
5,CCCc1nnc(N2CCN(C3CCCC3)CC2)o1,-0.2431%
6,CCC(CNc1ncnc2oc(C)nc12)Cc1ccccc1 (stereo unspecified),-28.36%
7,Cc1ccc(C2CCCCCN2CCNS(C)(=O)=O)o1 (stereo unspecified),-18.53%
8,CCCn1ncc(C(=O)N2CCN(C3CCCC3)CC2)c1C,4.008%
9,CCOCC(=O)NCC(C)(O)c1cc(C)oc1C (stereo unspecified),5.951%
10,CCc1cc(NC(=O)c2cccc(OCC(F)(F)F)n2)[nH]n1,-13.74%
11,CN1CCCC(NC(=O)c2ccc(C(=O)c3cc[nH]c3)cc2)C1 (stereo unspecified),107.5%
12,Cc1cc(CN(C)C(=O)C2CCS(=O)(=O)C2)no1 (stereo unspecified),3.983%
13,COc1ncccc1NC(=O)NCC(O)c1ccc(F)cc1F (stereo unspecified),0.8108%
14,CCCN1C[C@H]2CC[C@@H]1CN(Cc1cccc(O)c1)C2,9.983%
15,CCN1CCN(c2ccc(F)cc2C(C)NCc2ccccn2)CC1 (stereo unspecified),9.781%
16,CC(CN1CCC2(CC1)c1nc[nH]c1CCN2S(C)(=O)=O)C(F)(F)F (stereo unspecified),-8.098%
17,COc1ccc(C(=O)NCC(c2cccn2C)N2CCCC2)cc1OC (stereo unspecified),118.2%
18,Cc1cc(C)n(CC(=O)N(C)Cc2csc(-c3cccs3)n2)c(=O)n1,-2.174%
19,Cc1nc(COCC2CN(C(N)=O)Cc3nccn3C2)cs1.O=C(O)C(F)(F)F (stereo unspecified),114.2%
20,NC(=O)NC(=O)CCSCc1coc(-c2ccc(F)cc2)n1,75.11%
21,COc1coc(C(=O)Nc2nc(C)cs2)cc1=O,134.8%
22,O=C(NCc1cccnc1)N1CCc2ncnc(C3CC3)c2CC1.O=C(O)C(F)(F)F,-6.522%
